Screening data (PubChem)
Sampled rows, rich in hits. Any-hit rate of the full collection: about 10%.
FLuc inh-1: inhibitors of firefly (Photinus pyralis) luciferase; AID 1347043; purified P. pyralis luciferase, luminescence, biochemical; Potency, µM (top dose mostly 115 µM), usual class: inhibitors; 76,000 tested, 2.5% active; P08659; note: % is set by controls: 0 for no effect and ±100 for the full control effect; nearly all actives have a fitted effect of over 65% in size
Target sequence (P08659 whole entry, looked up): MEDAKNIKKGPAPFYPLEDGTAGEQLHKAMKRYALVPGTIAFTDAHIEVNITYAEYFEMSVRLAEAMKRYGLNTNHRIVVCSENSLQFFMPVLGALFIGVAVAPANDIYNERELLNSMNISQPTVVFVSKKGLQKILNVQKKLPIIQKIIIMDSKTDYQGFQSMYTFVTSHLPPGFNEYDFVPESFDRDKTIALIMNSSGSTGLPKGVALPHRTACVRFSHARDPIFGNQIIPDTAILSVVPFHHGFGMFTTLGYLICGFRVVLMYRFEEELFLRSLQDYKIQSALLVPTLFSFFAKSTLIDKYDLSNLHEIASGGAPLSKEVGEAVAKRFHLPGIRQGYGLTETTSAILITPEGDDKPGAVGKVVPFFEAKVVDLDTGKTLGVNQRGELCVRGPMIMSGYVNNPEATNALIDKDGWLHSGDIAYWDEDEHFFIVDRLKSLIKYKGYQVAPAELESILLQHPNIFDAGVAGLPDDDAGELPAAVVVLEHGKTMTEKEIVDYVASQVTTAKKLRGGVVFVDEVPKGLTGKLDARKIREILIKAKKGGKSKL
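Luminescence read by CCD imager after adding enzyme (10nM final) to wells holding compound, titrated in qHTS. Substrates 10uM each D-luciferin and ATP; buffer 50mM Tris acetate pH 7.5, 10mM Mg acetate, Tween-20, BSA.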
HEK cytotox: HEK 293 cell cytotoxicity; 94,000 tested, 6.6% active; Potency, µM (doses to about 115 µM), for the others: top-dose activity change, negative = cytotoxicity, usual class: inhibitors; HEK 293 viability, ATP luminescence (CellTiter-Glo), 48-72 h; note: % is set by controls: 0 for no effect and ±100 for the full control effect; nearly all actives have a fitted effect of over 60% in size
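Cytotoxicity was scored by loss of ATP-coupled luminescence (CellTiter-Glo) in HEK 293 cells. Compound treatment ran 48 or 72 hr at 37 degree Celsius, 5% CO2, 95% humidity.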
GPT2 inhibitor: inhibitors of human GPT2 alanine aminotransferase | Q8TD30 | Recombinant GPT2, coupled pyruvate oxidase/HRP Amplex Red fluorescence | AID 1671188 | 100,000 tested, 0.25% active | Potency, µM (highest dose often 57.7 µM), without a hit: at the top dose activity change, negative = inhibition, most hits filed as inhibitors; note: % is set by controls: 0 for no effect and ±100 for the full control effect; nearly all actives have a fitted effect of over 60% in size
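GPT2 10ng/uL, a-KG 250uM, L-Ala 2mM, HEPES pH7.5 + 0.0001% Tween; 30 min RT. Then Amplex mix (PO/HRP/ThPP), 30 min RT dark, fluorescence. AOA 50uM used as positive control.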
3T3 cytotox: cytotoxic compounds in NIH 3T3 cells; NIH 3T3 viability, CellTiter-Glo ATP luminescence, 48-72 h; Potency, µM (titrated, usually from 96.7 µM), for inactives: at the highest dose activity change, negative = cytotoxicity, most hits filed as inhibitors; 94,000 tested, 4.3% active; AID 1345082; note: % is set by controls: 0 for no effect and ±100 for the full control effect; nearly all actives have a fitted effect of over 55% in size
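ATP-dependent luminescence (CellTiter-Glo) served as the viability signal for NIH 3T3 cells treated with compound for 48 or 72 hr at 37 °C.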
NPR1 antag: antagonists of human natriuretic peptide receptor Npr1. P16066. HEK293 hNpr1 GloSensor cGMP, ANP-stimulated luminescence. Potency, µM (series often up to 46.3 µM), without a hit: top-dose activity change, negative = inhibition, hits mostly inhibitors. 76,000 tested, 1.6% active; calls by dose curve; note: % is set by controls: 0 for no effect and ±100 for the full control effect; nearly all actives have a fitted effect of over 60% in size
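Compound pre-incubated 30 min at room temperature on GloSensor-loaded HEK293 cells stably carrying hNpr1 and the pGS-40F cGMP biosensor. Stimulation uses hNppA at 0.1 nM final; luminescence is taken at baseline and 20 min post-agonist.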
FLuc SDR no ATP: stabilizes firefly luciferase without ATP; shares compounds with FLuc inh-1; Purified FLuc-C-HiBiT, Nano-Glo HiBiT luminescence, no ATP; Potency, µM (doses to about 32.7 µM), for inactives: at the top dose activation (signal gain), actives largely listed as activators; 1,300 tested, 7.8% active; note: nearly all actives have a fitted effect of over 55% in size
FLuc SDR ATP: firefly luciferase binding stabilization, ATP added; 1,300 tested, 8.7% active; shares compounds with FLuc inh-1; Potency, µM (series often up to 32.7 µM), without a hit: at the highest dose activation (gain of signal), actives largely listed as activators; purified FLuc-C-HiBiT + ATP, HiBiT complementation luminescence;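 note: signal reports ligand binding via conformational change of the enzyme rather than luciferase catalysis; % of control where 0% means no effect; nearly all actives have a fitted effect of over 55% in size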
FLuc inh-2: inhibitors of firefly luciferase enzymatic activity. shares compounds with FLuc inh-1. purified FLuc-C-HiBiT enzyme, luciferin luminescence. Potency, µM (doses to about 32.7 µM), for the others: at the highest dose activity change, negative = inhibition, most hits filed as inhibitors. 1,300 tested, 42% active; note: % is set by controls: 0 for no effect and ±100 for the full control effect; nearly all actives have a fitted effect of over 70% in size
Npr1 antag conf: hNpr1 antagonism, confirmation assay. shares compounds with NPR1 antag. HEK293 hNpr1 cGMP GloSensor luminescence, ANP-stimulated. Potency, µM (series often up to 57.6 µM), for the others: at the highest dose activity change, negative = inhibition, usual class: inhibitors. 1,400 tested, 76% active; calls by dose curve; note: nearly all actives have a fitted effect of over 70% in size
NPR2 antag: hNpr2 antagonism, selectivity versus Npr1; Potency, µM (titrated, usually from 57.6 µM), inactives show top-dose activity change, negative = inhibition, usual class: inhibitors; HEK293 hNpr2 GloSensor cGMP luminescence, CNP-stimulated; shares compounds with NPR1 antag; AID 1347046; 1,400 tested, 67% active; calls by dose curve; note: nearly all actives have a fitted effect of over 70% in size
FLuc inh counter: counter-screen for Npr1 antagonists: firefly luciferase inhibitors; shares compounds with NPR1 antag; purified FLuc enzyme, luminescence, Km substrate; Potency, µM (series often up to 57.6 µM), for inactives: at the highest dose activity change, negative = inhibition, most hits filed as inhibitors; 1,400 tested, 0.7% active; note: 0% is about no effect
GloSensor cGMP: reduces cGMP signal in GloSensor control cells | shares compounds with NPR1 antag | HEK293 GloSensor cGMP, SNP-stimulated, luminescence | Potency, µM (series often up to 57.6 µM), without a hit: top-dose activity change, negative = inhibition, usual class: inhibitors | 1,400 tested, 69% active; calls by dose curve; note: % is set by controls: 0 for no effect and ±100 for the full control effect; nearly all actives have a fitted effect of over 70% in size
* = called active by the depositor; [ ] = dose if it differs, or a comment. Unless noted, calls come from the whole dose curve; as a rule, active = well fitted curve in the direction sought with a large enough effect; inconclusive = small, poorly fitted or top-dose-only effect, or another doubt; inactive = no such curve, though single readings can be large; an effect the other way counts as inactive or inconclusive. Potency is the fitted concentration of half-maximal effect.

`Cc1ccc(NC(=O)CCC2CCN(S(=O)(=O)c3ccccc3C)CC2)cc1F` gave FLuc inh-1 inactive, HEK cytotox -51.9%, GPT2 inhibitor 2.7%, 3T3 cytotox inconclusive, NPR1 antag inconclusive, Npr1 antag conf inconclusive, NPR2 antag inconclusive, FLuc inh counter 3.5% and GloSensor cGMP inconclusive.
Screening CCN(Cc1ccncc1)C(=O)CC(c1ccccc1)c1ccc2c(c1)OCO2 (stereo not drawn) returned FLuc inh-1 inactive, HEK cytotox inconclusive, GPT2 inhibitor inconclusive, 3T3 cytotox -22.5%, NPR1 antag inconclusive, Npr1 antag conf inconclusive, NPR2 antag 13.7µM*, FLuc inh counter 5.4% and GloSensor cGMP 5.3%.
Screening Cn1c(CNC(=O)CCC[C@@H]2[C@H]3CCCN4CCC[C@@H](CN2Cc2ccccc2)[C@@H]34)nc2ccccc21 returned FLuc inh-1 inactive, HEK cytotox inconclusive, GPT2 inhibitor inactive, 3T3 cytotox inconclusive and NPR1 antag 0.6%.
For O=C(Cc1cccc(Cl)c1)NC1CCCN(c2ccnc3ccnn23)C1 (stereo not drawn) the results were HEK cytotox inconclusive, GPT2 inhibitor -1.7% and 3T3 cytotox -25.9%.
`O=C(NCc1cccs1)C1CCN(C(=O)c2ncn3c2COC(c2ccccc2)C3)CC1` (stereo not drawn) gave FLuc inh-1 6.31µM*, HEK cytotox 3.5%, GPT2 inhibitor 2.6%, 3T3 cytotox -2.4%, NPR1 antag -15.4%, FLuc SDR no ATP 12.8%, FLuc SDR ATP 2.21µM* and FLuc inh-2 2.48µM*.
For COc1ncccc1CN1CCC2(CC1)OC(=O)N(Cc1ccc(O)cc1)C2(C)c1ccccc1 (stereo not drawn) the results were FLuc inh-1 inactive, HEK cytotox inconclusive, GPT2 inhibitor 0.5%, 3T3 cytotox inconclusive, NPR1 antag -25.5%, Npr1 antag conf -29.4%, NPR2 antag inconclusive, FLuc inh counter 1.2% and GloSensor cGMP -1.6%.
Screening CCCC1=Nc2cc(C(=O)NCCc3ccc(OC)c(OC)c3)ccc2Sc2ccccc21 returned FLuc inh-1 inactive, HEK cytotox inconclusive, GPT2 inhibitor inactive, 3T3 cytotox inconclusive, NPR1 antag inconclusive, Npr1 antag conf inconclusive, NPR2 antag inconclusive, FLuc inh counter 1.3% and GloSensor cGMP inconclusive.
Cc1ccc(OCc2nc(C3CN(C(=O)c4n[nH]c5ccccc45)C3)no2)cc1 was read as FLuc inh-1 8.91µM*, HEK cytotox inconclusive, GPT2 inhibitor inactive, 3T3 cytotox 20µM*, NPR1 antag inconclusive, FLuc SDR no ATP inconclusive, FLuc SDR ATP inconclusive and FLuc inh-2 8.81µM*.
Cc1csc(NC(=O)c2nc3c(o2)CCN(Cc2ccccc2F)CC3)n1 was read as FLuc inh-1 4.47µM*, HEK cytotox inconclusive, GPT2 inhibitor -14.4%[88.5 µM], 3T3 cytotox inconclusive, NPR1 antag -21.5%[70.6 µM], FLuc SDR no ATP inconclusive, FLuc SDR ATP 17.7%[49.3 µM] and FLuc inh-2 inconclusive.
Screening COc1ncccc1-c1cc2c(nc1OC)nc(CCc1ccccc1)n2C returned FLuc inh-1 inactive, HEK cytotox inconclusive, GPT2 inhibitor -18.9%[88.5 µM], 3T3 cytotox inconclusive and NPR1 antag -9.3%[70.6 µM].
Cc1c(C(=O)Nc2ccc(C(=O)O)cc2)nnn1-c1ccccc1 was read as FLuc SDR no ATP 7µM*, FLuc SDR ATP 0.0785µM* and FLuc inh-2 0.0785µM*.
For O=C(Nc1ccccc1)N[C@H]1[C@H](O)[C@@H](Oc2ccccc2)[C@@H]2OC[C@H]1O2 the results were FLuc inh-1 inconclusive, HEK cytotox -9.4%[172 µM], GPT2 inhibitor -0.2%[88.5 µM], 3T3 cytotox -25.0%[174 µM] and NPR1 antag -0.3%[70.6 µM].
`O=C(NC[C@H]1Cn2c(-c3ccc4c(c3)OCCO4)cnc2CO1)Nc1ccccc1` gave FLuc inh-1 inactive, HEK cytotox 100µM*, GPT2 inhibitor -20.9%[88.5 µM], 3T3 cytotox 89.1µM*, NPR1 antag inconclusive, Npr1 antag conf inconclusive, NPR2 antag inconclusive, FLuc inh counter -12.6%[86.2 µM] and GloSensor cGMP -25.1%[86.2 µM].
`Cc1ccc(-c2cc(C(=O)NCc3cccs3)c3cnn(C)c3n2)c(C)c1` gave HEK cytotox inconclusive, GPT2 inhibitor -0.9% and 3T3 cytotox inconclusive.
`Cc1ccc(C(=O)Nc2cc(-c3ccncc3)nn2C)cc1` gave HEK cytotox inconclusive, GPT2 inhibitor 0.8%[88.5 µM] and 3T3 cytotox inconclusive.
Screening Cc1ccccc1CCNC(=O)c1ccc2c(c1)nc1n2CCOC1 returned FLuc SDR no ATP 12.4µM*, FLuc SDR ATP inconclusive and FLuc inh-2 4.95µM*.
For COc1ccccc1Cn1c(=O)c(C(=O)NCc2cccc(Cl)c2)nc2cccnc21 the results were HEK cytotox -29.3%, GPT2 inhibitor -31.2% and 3T3 cytotox inconclusive.
FC(F)(F)c1ccc(CN2CCC3(CC(c4cccnc4)=NO3)C2)cc1 (stereo not drawn) was read as HEK cytotox inconclusive, GPT2 inhibitor 3.5% and 3T3 cytotox -17.3%.
